Consider 40 compounds from PubChem BioAssay (EPA / NIEHS).

Inconclusive results are not listed. Calls of active or inactive are those of the source. How the source made its calls: active means hit-call score of the fitted dose curve at least 0.9, where 1 is the maximum; inconclusive means response in the unintended direction; inactive means score below 0.9.

Chain of human Thyroid Receptor alpha (THRa1), THRA (gene 7067) (P10827 whole entry, looked up): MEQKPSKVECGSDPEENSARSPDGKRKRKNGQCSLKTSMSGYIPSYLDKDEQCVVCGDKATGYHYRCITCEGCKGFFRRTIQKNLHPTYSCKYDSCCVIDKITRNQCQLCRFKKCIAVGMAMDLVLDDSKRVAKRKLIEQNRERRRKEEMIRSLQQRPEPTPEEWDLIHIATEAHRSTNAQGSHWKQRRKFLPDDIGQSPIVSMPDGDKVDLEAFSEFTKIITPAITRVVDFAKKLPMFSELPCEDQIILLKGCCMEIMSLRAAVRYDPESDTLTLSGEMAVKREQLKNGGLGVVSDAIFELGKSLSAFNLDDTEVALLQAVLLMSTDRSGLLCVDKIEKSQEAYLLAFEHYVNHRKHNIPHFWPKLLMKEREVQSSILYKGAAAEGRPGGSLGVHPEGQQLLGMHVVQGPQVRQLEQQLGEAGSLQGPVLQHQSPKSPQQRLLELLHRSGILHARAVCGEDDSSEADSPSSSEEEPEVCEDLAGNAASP

The test concerns the target human Thyroid Receptor alpha (THRa1), THRA (gene 7067) (UniProt P10827). As to the kind of experiment: ATG_THRa1_TRANS: Attagene TRANS-FACTORIAL HepG2 Assay for human Thyroid Receptor alpha (THRa1) (AID 2283014). How it is done: ATG_TRANS is a cell-based, multiplexed-readout assay that uses HepG2, a human liver cell line, with measurements taken at 24 hours after chemical dosing in a 24-well plate.ATG_THRa1_TRANS is one of 30 assay component(s) measured or calculated from the ATG_TRANS assay. It is designed to make measurements of mRNA induction, a form of inducible reporter, as detected with fluorescence intensity signals by Reverse transcription polymerase chain reaction (RT-PCR) and Capillary electrophoresis technology.Data from the assay component ATG_THRa1_TRANS was analyzed into 1 assay endpoint. This assay endpoint, ATG_THRa1_TRANS, was analyzed in the positive analysis fitting direction relative to DMSO as the negative control and baseline of activity. Using a type of inducible reporter, measures of mRNA for gain-of-signal activity can be used to understand the reporter gene at the transcription factor-level as they relate to the gene THRA. Furthermore, this assay endpoint can be referred to as a primary readout, because this assay has produced multiple assay endpoints where this one serves a reporter gene function. To generalize the intended target to other relatable targets, this assay endpoint is annotated to the nuclear receptor intended target family, where the subfamily is non-steroidal.
Human liver HepG2 cells are transiently transfected with multiple reporter transcription units (MRTUs) in 6-well plates using FuGene 6 reagent (Roche; 3 ml FuGene/1 mg DNA). The MRTU constructs are regulated by a cis-regulating element (promoter). […] A major difference between the CIS and TRANS system is that in CIS activities of endogenous TFs are measured, whereas the TRANS assay evaluates changes in activities of exogenous, chimeric NR-Gal4 proteins. […] At the end of 24 hour incubation, total RNA was isolated using TriZol reagent (Invitrogen). The isolated RNA is then reverse-transcribed using oligo(dT) primer and Mo-MLV reverse transcriptase (Invitrogen) with DNAse I (Ambion) treatment for 30 min. The one-tenth of the produced cDNA was amplified by PCR using Taq DNA polymerase (Invitrogen) and two reporter sequence-specific primers. The PCR products were fluorescently labeled by primer extension with 6-arboxyfluorescein (6-FAM) 5'-labeled reporter sequence-specific primer (2 min at 95 C, 20 s at 68 C and 10 min at 72 C) and these products were digested with 5U of HpaI (New England Biolabs) for 2h at 37 C. The fragments were purified using Qiaquick PCR columns (Qiagen), analyzed on an ABI 3130xL genetic analyzer (Applied Biosystems) with peak positions identified by using a set of X-rhodamine (ROX)-labeled MapMarker1000 molecular weight standards (BioVentures). The raw capillary electrophoresis data was processed using Attagraph software (Attagene).
For the compound `C1=Cc2ccccc2C1`, the call was inactive. For `CC(C)c1ccc(C=O)cc1`, the compound was called inactive. Still for that read-out and setting: the value for `Cc1cccc(N(C)C(=S)Oc2ccc3ccccc3c2)c1` was “inactive”; that for `CO[Si](CCC1CCC2OC2C1)(OC)OC` (stereo not given) was “inactive”; that for `CC(C)(Oc1ccc(C2CC2(Cl)Cl)cc1)C(=O)O` (stereo not given) was “inactive”. Still for that read-out and setting: then `C=C[Si](C)(C)O[Si](C)(C)C=C`, with “inactive”; and `CCCC(C)CCC(C)=O` (stereo not given), with “inactive”.

As for `O=C1CC2CC1C1CCCC21` (stereo not given), the compound was called inactive. As for `CCOc1nc(F)cc2nc(S(=O)(=O)Nc3c(Cl)cccc3C(=O)OC)nn12`, the compound was called inactive. For the compound `CC=CC(=O)N(CC)c1ccccc1C`, the outcome was inactive.

`Cc1cccc(C(=O)O)c1`: the call was inactive. With `NC(=O)NNC(N)=O`, the compound was classed as inactive. `CCCCCCCC[N+](C)(CCCCCCCC)CCCCCCCC`: the compound was called inactive. Regarding `O=C1CCCN1CCO`, the outcome was inactive. As for `CCCCNc1ccc(NCCCC)c2c1C(=O)c1ccccc1C2=O`, the compound was classed as inactive.

Regarding `C[Si](C)O[Si](C)(C)O[Si](C)(C)O[Si](C)C`, the result was inactive.

`COc1cc(C)ccc1C(C)C`: the compound was classed as inactive. The same measure, in the same setting: then `[Cl][In]([Cl])[Cl]`, with “inactive”. On to `O=c1[nH]c(=O)c2[nH]c(=O)[nH]c2[nH]1`, for which the outcome was inactive. On the same count and under the same terms, the value for `C=CCOCC(O)CCl` (stereo not given) was “inactive”; that for `CCCCCCCCO[C@@H]1O[C@H](CO)[C@@H](O)[C@H](O)[C@H]1O` was “inactive”.

`CCCCCCCCCCOC(C)=O`: the compound was called inactive. Same read-out and setting: the value for `CN(C)c1ccc(C(=N)c2ccc(N(C)C)cc2)cc1` was “inactive”. The same measure, in the same setting: then `CCCCCCCCCCc1ccccc1`, with “inactive”. On the same count and under the same terms, the value for `CC1=NN(c2cc(S(=O)(=O)O)ccc2Cl)C(=O)C1N=Nc1ccccc1` (stereo not given) was “inactive”. Turning to `CC(C)C1=CC2=CC[C@@H]3[C@](C)(CCC[C@@]3(C)C(=O)O)[C@H]2CC1`, the call was inactive.

For the compound `CCCCCCCCc1ccc(Nc2ccc(CCCCCCCC)cc2)cc1`, the compound was classed as inactive. Still for that read-out and setting: the value for `OCCc1ccncc1` was “inactive”. As to `C=CC(C)(CCC=C(C)C)OC(=O)CC(C)C` (stereo not given), the call was inactive. As for `O=C1CCC(=O)N1Cl`, the compound was classed as inactive. On the same count and under the same terms, then `CCN(CCC#N)c1ccc(N=Nc2c(Cl)cc([N+](=O)[O-])cc2Cl)cc1`, with “inactive”.

For `C=COCCCC`, the result was inactive. `Cc1cc(C)c(C)c(C)c1`: the call was inactive.

With `O=P(O)(O)Oc1ccccc1`, the AC50 is 8.7 µM (active). With `N=c1ccn2c(n1)O[C@H]1[C@H](O)[C@@H](CO)O[C@H]12`, the call was inactive. With `O=C1OC(=O)c2cc(Oc3ccc4c(c3)C(=O)OC4=O)ccc21`, the outcome was inactive. Still for that read-out and setting: then `CC(C)(C)c1ccc(-c2ccc(C(C)(C)C)cc2)cc1`, with “inactive”; and `O=C1c2ccccc2C(=O)C1c1nc2ccccc2c(Br)c1O`, with “inactive”; and `O=C(O)Cc1c(Cl)ccc(Cl)c1Cl`, with “inactive”. On the same count and under the same terms, then `Cc1ccc(C(C)(C)C)cc1`, with “inactive”.

By AC50 is commonly meant the midpoint of the concentration-response curve, whichever way the signal moves.
